In PubChem BioAssay AID686978 (National Center for Advancing Translational Sciences (NCATS), 2013) one finds Potency data, which are given here for 47 compounds.

Several values for one entry are separate records, joined by “and”; a condition that tells them apart may be missing. Equal values may be shown once. The whole screen tested about 420,000 compounds, of which about 64,000 (15%) were called active. Entries that show only a call come without a potency. Inconclusive results (about 27%) are left out. Many of the other results were omitted from the sample, so actives are more common in it than they were. Values without a mark were called inactive. Calls come from the whole dose curve; as a rule, active = well fitted inhibition curve with a large enough effect; inconclusive = small, poorly fitted or top-dose-only effect; inactive = flat fitted curve, though single readings scatter.
Potency is the fitted concentration of half-maximal effect.

The test is described as follows: qHTS for Inhibitors of human tyrosyl-DNA phosphodiesterase 1 (TDP1): qHTS in cells in absence of CPT. Note: nearly all actives have a fitted effect of over 55% in size. The note with it: DT40 Tdp1-/- hTDP1 cells, no CPT, ATP luminescence, 48 h; series mostly up to 46.2 µM. From the text: Human tyrosyl-DNA phosphodiesterase 1 (TDP1) is a novel repair gene, and we propose to use it as a new target for anticancer drug development. TDP1 is not an essential protein, but under treatment with topoisomerase I poison (camptothecin: CPT), TDP1 works as a critical factor for cell survival. To directly identify novel TDP1 inhibitors active in a cellular environment, we have knocked-out the Tdp1 gene in chicken DT40 cells (Tdp1-/-) and generated a complemented counterpart cells that contains a stable transfection of the human TDP1 gene (Tdp1-/-;hTDP1 cells). For the primary screen, Tdp1-/-;hTDP1 cells will be exposed to small molecules in the presence or absence of CPT, and their growth kinetics will be evaluated after 48 hours by measuring ATP activity. […] The hit compounds will then be evaluated in the presence or absence of CPT using Tdp1-/- cells. […] In tertiary assays, biochemical gel-based assays will be used to assess whether the hit compounds specifically target TDP1.
To this end, we have screened this cell line against the MLSMR in two primary screens. In one screen we add CPT and in the other we screen in the absence of CPT; this AID represents the screen where CPT was absent.
NIH Chemical Genomics Center [NCGC]
NIH Molecular Libraries Probe Centers Network [MLPCN]
Assay Submitter (PI): Yves Pommier, NCI
DT40-hTDP1 cells without 20 nM Camptothecin (add 20 microL of DMSO in 1 L of cell culture medium) were dispensed at 400 cells/5microL/well in tissue culture treated 1536-well white wall/solid bottom assay plates (Greiner Bio-One North America, NC, U.S.A.) using a Multidrop Combi 8 channel dispenser (Thermo Fisher, Waltham, MA, USA). 23 nL compounds and controls were transferred using the pin tool (Kalypsys, San Diego, CA, USA) to the assay plates. The assay plates were then incubated at 37 masculineC for a minimum 48 hr. Three microL of Cell Titer Glo solution was added to the plates and incubated at RT in dark for 30 min. Luminescence was read using ViewLux (Perkin Elmer) with 1 sec exposure slow speed, high gain and 2x binning.
Background: Quantitative high-throughput screening tests each substance at several concentrations.
For the compound `COC([CH2][Hg])CNC(=O)c1ccccc1OCC(=O)O` (configuration not stated), the Potency is 1.68 µM (active).
Regarding `CC(C)(C)[C@]1(O)C[C@@H]2OC(=O)C[C@@]23C(=O)O[C@@H]2OC(=O)[C@H](O)[C@]213`, the Potency result is “inactive”.
To `CC[N+](C)(CC)CCC[n+]1c(-c2ccccc2)c2cc(N)ccc2c2ccc(N)cc21` belongs 2.58 µM (active); to `COc1ccccc1OC(=O)c1ccc(C)c(S(=O)(=O)N2CCOCC2)c1`, “inactive”; to `CC(=O)NC(=O)NC(C)Cc1ccccc1` (configuration not stated), “inactive”.
To `CN(C)C(=O)Oc1ccc(NC(=O)N2CCOCC2)cc1` belongs “inactive”.
To `CCOC(=O)CC(SP1(=S)OCC2(CCCCO2)C(C2CCCCO2)O1)C(=O)OCC` (configuration not stated) belongs “inactive”; to `CCOc1ccc(CN(CCCl)CCCl)cc1C(=O)OC`, 4.11 µM (active).
With `N#CC1=C(N)Oc2c(c(=O)oc3ccccc23)C1c1ccccc1OC(=O)c1cccs1` (configuration not stated), the Potency is 23.1 µM (active).
To `CN1C2CC3CC1C(O3)C2O` (configuration not stated) belongs “inactive”.
With `CN(C)C(=O)Oc1cc(=O)n2c3c(cccc13)CCC2`, the Potency entry is “inactive”.
Next, `O=C1C2(Cl)C3(Cl)C4(Cl)C(Cl)(Cl)C5(Cl)C3(Cl)C1(Cl)C5(Cl)C24Cl` (configuration not stated): 16.4 µM (active); `COc1ccc(C(=O)C2CCCN(Cc3ccc(C)s3)C2)cc1OC` (configuration not stated): 14.6 µM (active); `CCc1ccccc1NC(=O)c1sc2nc3c(cc2c1N)CN(Cc1ccccc1)CC3`: 5.8 µM (active).
Next, `C=CCSSCC=C`: “inactive”.
To `CC(=O)c1ccc(OC(NC(=O)Cc2ccccc2)C(Cl)(Cl)Cl)cc1` (configuration not stated) belongs “inactive”.
In the case of `COC12CC[C@@]3(C[C@@H]1C(C)(O)C(C)(C)C)[C@H]1Cc4ccc(O)c5c4[C@@]3(CCN1CC1CC1)[C@H]2O5` (some centres not stated), the Potency was 24.1 µM (active).
To `CCc1nnc(NS(=O)(=O)c2ccc(N=Cc3c(O)n(-c4ccccc4)c(=O)[nH]c3=O)cc2)s1` belongs “inactive”; to `CCCCCCN=C(CC)c1c(O)n(CCCC)c(=O)[nH]c1=O`, 25.9 µM (active); to `CC1CNCCN1c1ccc(Cl)cc1` (configuration not stated), “inactive”.
To `COc1cc(C2c3cc4c(cc3C(O)C3COC(=O)C23)OCO4)cc(OC)c1OC` (configuration not stated) belongs 28.2 nM (active) and 73.1 nM (active); to `Cc1c(Oc2cc(NN3CCCCC3)c([N+](=O)[O-])cc2[N+](=O)[O-])cccc1[N+](=O)[O-]`, “inactive”.
Next, `COC(=O)C1=C(c2ccc(Cl)c(C(F)(F)F)c2)C[C@@H]2CC[C@H]1N2C(=O)NC(C)C`: 20.6 µM (active).
Take `O=C1C[C@@H]2OCC=C3CN4CC[C@]56c7ccccc7N1[C@H]5[C@H]2[C@H]3C[C@H]46` (tested in a mixture with another compound): the Potency entry is “inactive”.
To `O=C(COc1ccccc1Cl)Nc1ccc2nc(SCC(=O)N3CCCC3)sc2c1` belongs 16.4 µM (active).
Next, `O=C(N/N=C/c1c(O)n(Cc2ccccc2)c(=O)[nH]c1=O)c1ccccc1`: “inactive”.
For `c1ccc(N2Cc3ccccc3-n3nncc3C2)nc1`, the Potency result was “inactive”.
In the case of `Oc1ccc2c3c1OC1[C@H](O)CC[C@@]4(O)[C@@H](C2)N(CC2CC2)CC[C@]314` (some centres not stated), the Potency result is “inactive”.
Next, `Cc1cccc2c(CCN)c[nH]c12`: “inactive”; `c1ccc(CCNC2CCCCCC2)cc1`: “inactive”; `CN(C)C(=O)Oc1ccc(OCc2cccc[n+]2C)cc1`: “inactive”.
`O=C(Nc1cccc(F)c1)N1CC[C@@]2(CCCN(C(=O)Oc3ccccc3)C2)C1`: the Potency result is “inactive”.
To `Cc1ccc(NC(=O)CN(C)CC(=O)Nc2cccc(F)c2)cc1[N+](=O)[O-]` belongs 1.16 µM (active).
On to `CCN1c2nc3c(C)cccn3c(=O)c2CC2(C(=O)N(C)C(=O)N(C)C2=O)C1C` (configuration not stated), for which the Potency result was “inactive”.
Next, `CCOC(=O)c1c(N)n(CCN2CCOCC2)c2nc3ccccc3nc12`: “inactive”; `CCN1C[C@]2(COC)C(O)C[C@H](OC)[C@@]34C5C[C@]6(O)C(OC)C(O)[C@](OC(C)=O)(C5C6OC(=O)c5ccccc5)C(C(OC)C23)C14` (some centres not stated): “inactive”.
To `O=C(C1CCN(S(=O)(=O)c2ccc(Br)s2)CC1)N1CCN(c2ccccc2)CC1` belongs 20.6 µM (active); to `COc1cc(C(c2c(O)c3ccccc3oc2=O)c2c(C)n(C)n(-c3ccccc3)c2=O)ccc1O` (configuration not stated), “inactive”; to `O=C(c1cc(S(=O)(=O)N2CCOCC2)ccc1F)N1CCC2(CC1)OCCO2`, “inactive”.
To `CC(C)Nc1nc(Cl)nc(NC(C)C)n1` belongs “inactive”; to `O=C(Cc1ccc(Cl)cc1)NCCN1CCN(C(=O)Cc2ccc(Cl)cc2)CC1`, “inactive”.
Consider `CC(C)c1ccc(OCC(=O)N2CCN(C)CC2)c(Br)c1`, for which the Potency result is “inactive”.
Next, `Cc1ccsc1C(=O)C1CCCN(Cc2ccc(O)cc2)C1` (configuration not stated): “inactive”.
To `CCOC(=O)C(O)(c1ccc(N=Cc2ccccc2O)c(C)c1)C(F)(F)F` (configuration not stated) belongs “inactive”; to `C[C@]12CCC3C(CC[C@H]4[C@H](O)[C@H](O)CC[C@]34C)C1CCC2=O` (some centres not stated), 13 µM (active).
To `C=CC12CN(C)[C@@H]3C4CO[C@H](C[C@H]41)[C@]1(C(=O)Nc4ccccc41)[C@@H]32` (some centres not stated) belongs “inactive”.
Take `C=CCN1C(=O)NC(=O)/C(=C/c2ccc(OCC(=O)Nc3ccc(C)cc3)cc2)C1=O`: the Potency result is “inactive”.
